Screens as filed in PubChem.
Pf growth 48h: P. falciparum growth inhibition at 48 hours (one generation). AID 504832. hit rate 5.9% among 310,000. Potency, µM (top dose mostly 28.7 µM), hits mostly inhibitors. P. falciparum luciferase growth in erythrocytes, 48 h
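Cell-based growth assay: transgenic P. falciparum expressing firefly luciferase, cultured in red cells within RPMI 1640 containing 0.5% w/v Albumax, 24 mM bicarbonate and gentamycin. A drop in luciferase activity indicates inhibition.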
Sm TGR inh: inhibitors of Schistosoma mansoni thioredoxin glutathione reductase; Potency, µM (top dose mostly 114 µM), hits mostly inhibitors; Q962Y6; hit rate 3% among 360,000; purified TGR, DTNB reduction, TNB absorbance 405 nm; note: nearly all actives have a fitted effect of over 60% in size
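TGR 20 nM + NADPH 100 uM (dispensed conc.), cpd preinc 15 min RT; start with NADPH (500 uM addition) then DTNB (15 mM addition). Kinetic TNB absorbance, 405 nm filter. Four-parameter Hill fit across titration.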
Pf growth 96h: P. falciparum growth inhibition at 96 hours; P. falciparum luciferase reporter growth, 96 h; Potency, µM (highest dose often 28.7 µM), usual class: inhibitors; hit rate 6.9% among 320,000; AID 504834
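P. falciparum expressing integrated firefly luciferase, in erythrocytes at 2% hematocrit, 0.05% parasitemia, incubated with compounds 96 h at 37 C, 5% CO2. Growth inhibition read as loss of luminescence; two-generation exposure targets delayed-death apicoplast inhibitors.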
AMA1 RON2 block: inhibitors of Plasmodium falciparum AMA1-RON2 interaction; AlphaScreen AMA1-biotinylated RON2 peptide binding; Potency, µM (top dose mostly 58.2 µM), most hits filed as inhibitors; hit rate 0.2% among 360,000; note: nearly all actives have a fitted effect of over 45% in size
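AMA1 (3D7) with his tag at 25 nM final met compounds first, then biotinylated RON2 peptide at 25 nM; detection used donor plus acceptor beads, 10 µg/mL apiece, read by AlphaScreen after 30 min at room temperature.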
NS1 inh: inhibitors of influenza NS1 protein function; Potency, µM (highest dose often 46.1 µM); hit rate 0.4% among 270,000; calls by dose curve; note: actives are rising curves; nearly all actives have a fitted effect of over 50% in size
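Recovery from NS1-induced slow growth read by OD600 in budding yeast switched to galactose assay medium (pH 6.0, -URA) at 1:100 dilution. Compound 23 nl per well; the matching strain lacking NS1 serves as control.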
Numbers stand for hits; - = inactive; ? = inconclusive; . = no result given; [ ] = remark or other dose. Hits are enriched below; roughly 11% of the tested compounds scored in any of these assays. Unless noted, calls come from the whole dose curve; as a rule, active = well fitted curve in the direction sought with a large enough effect; inconclusive = small, poorly fitted or top-dose-only effect, or another doubt; inactive = no such curve, though single readings can be large; an effect the other way counts as inactive or inconclusive.

SMILES | Pf growth 48h | Sm TGR inh | Pf growth 96h | AMA1 RON2 block | NS1 inh
COc1ccc(S(=O)(=O)Nc2ccc(S(=O)(=O)Nc3ccc(F)cc3)cc2)cc1C | - | - | - | - | -
Cc1cccc2sc(N(CCCN(C)C)C(=O)c3cc4ccccc4oc3=O)nc12 | - | - | ? | - | -
Cc1cccc(CCNCc2cc3ccc(C)cc3[nH]c2=O)c1 | - | - | - | - | -
Cc1ccc(C2CC(=O)NC(SCc3ccccc3)=C2C#N)o1 (centres undefined) | ? | ? | ? | - | -
CCc1ccc(S(=O)(=O)/N=C2\C=C(Nc3cccc(C(=O)O)c3)C(=O)c3ccccc32)cc1 | 1.65µM | - | - | ? | -
CCOC(=O)c1c(NC(=O)CSc2nnc(-c3c[nH]c4ccccc34)n2CC)sc2c1CCCC2 | ? | - | 12µM | - | ?
CCN(C(=O)COC(=O)/C=C/c1ccc(C)o1)c1c(N)n(Cc2ccccc2)c(=O)[nH]c1=O | - | 18µM | - | - | .
COc1cc2[nH]c(=S)n(Cc3ccccc3)c(=O)c2cc1OC | ? | - | - | - | -
Cc1cc(C)nc(-n2ncc3c2CC(c2ccccc2)CC3=O)n1 (centres undefined) | - | - | ? | - | -
O=C(NC(=S)Nc1ccc2[nH]c(=O)[nH]c2c1)c1cccc(F)c1 | - | 2.82µM | - | - | -
C#CCNC(=O)C1=C[C@@H](c2ccccc2)C[C@@H](OCc2ccc(CO)cc2)O1 | - | 45µM | - | - | -
O=C(CCC(=O)N1CCOCC1)NCCc1ccccc1 | - | - | - | -[11.6 µM] | .
COc1ccc(-c2ccc(CN3C(C(C)C)C(=O)N(Cc4cn(CC5CCCCC5)nn4)CCS3(=O)=O)cc2)cc1OC (centres undefined) | . | . | . | - | .
Cc1ccc(-c2cnc3c(Cl)c(C)nn3c2)cc1 | - | - | - | - | .
CCOc1ccc(-n2c(COc3ccc(C)cc3)nnc2SCC(N)=O)cc1 | - | - | ? | - | -
Cc1ccc(S(=O)(=O)N2CCC(=O)N([C@H](CO)Cc3ccccc3)CC2)cc1 | . | . | . | - | .
Cc1ccc(Cn2c(C(=O)O)c(CNC3CCCC3)c3ccc(C)cc32)cc1 | . | - | . | . | .
COc1cc2c(cc1OC)C1=NC(=O)CN1C(SCc1ccccc1C)=N2 | ? | - | 11.7µM | - | -
CC(Sc1nnc(-c2cccnc2)n1-c1ccccc1)C(=O)NCc1ccc2c(c1)OCO2 (centres undefined) | - | - | . | - | -
CCOc1cc(NC(=S)NCC2CCCO2)c(OCC)cc1NC(=O)C1CC1 (centres undefined) | - | - | - | - | -
CCOc1ccc(CCNC(c2nnc(-c3ccccc3)o2)c2ccccc2Cl)cc1OCC (centres undefined) | . | - | . | . | .
Cc1cccc(OCCn2cccc2/C=C2/C(=O)NC(=O)N(Cc3ccco3)C2=O)c1 | - | 3.98µM | - | ? | -
Cc1nc2ccccc2c(=O)n1-c1ccc([N+](=O)[O-])cc1 | - | ? | 14.7µM | - | -
Cc1ccc(C(=O)N(CCc2ccccc2)Cc2ccccc2)cc1S(=O)(=O)N1CCCCC1 | 13µM | - | 8.3µM | - | .
COc1ccc(Br)cc1/C=N/NC(=O)c1ccc(OC)c(OC)c1 | 4.1µM | - | - | - | -
SMILES | Pf growth 48h | Sm TGR inh | Pf growth 96h | AMA1 RON2 block | NS1 inh
Cc1cccc(NC(=O)C2CCN(C(=O)[C@@H]3Cc4ccccc4CN3)CC2)c1 | - | - | - | - | -
CC1(C)CC(=O)C(Sc2ccccc2)=C(O)C1 | - | 10µM | - | - | -
Fc1ccc(-c2nc3ccccn3c2NCc2ccc3c(c2)OCO3)cc1 | 8.28µM | - | - | ? | .
Fc1ccccc1-c1nc2ccccc2[nH]1 | - | - | 13µM | - | -
O=C(Nc1ccc(N2CCOCC2)c(Cl)c1)c1ccc([N+](=O)[O-])o1 | 10.4µM | . | - | - | -
CCCCCc1nnc(NC(=O)c2ccc3nc[nH]c3c2)s1 | - | - | ? | - | .
COc1ccc(NC(=O)CN(c2cc(C)cc(C)c2)S(=O)(=O)c2c(C)noc2C)cc1 | . | - | - | - | -
Cc1cccc([C@@H]2[C@@H]3C(=O)N(Cc4ccccc4)C(=O)[C@@H]3[C@]3(CC(C)C)C(=O)N(c4cccc(F)c4)C(=O)N23)c1 | 9.3µM | - | ? | - | .
CCCCn1c(SCC(=O)OCC)nnc1-c1ccoc1C | - | - | . | - | ?
CN(C)C(=O)[C@@H]1C[C@H]1[C@@H](NC(=O)OCc1ccccc1)c1ccccc1 | - | - | - | - | -
COC(=O)CN1C(=O)COc2ccc(S(=O)(=O)N3CCCCCC3)cc21 | - | - | ? | - | -
